# Results: PubChem BioAssay (NCI)
# About 83,000 compounds went through this panel and 20% of them were active in at least one assay; those are over-represented in the sample as a whole.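 Testing used 96-well plates and a 48-hour single-concentration exposure. Example: -40 means 40% of the starting cells died.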 A number with no mark means an inactive call. Active and inactive are the calls of the source. How the source made its calls: active means growth percent below 10; inactive means the rest.
# Assays:
# Experiment in all cases: NCI-60 one-dose screen, 48 h (100 = growth as untreated, 0 = no growth, -100 = all killed)
# Conditions in all cases: 10 µM unless noted
# SK-MEL-2 melanoma = tested on: SK-MEL-2 melanoma
# EKVX NSCLC = tested on: EKVX NSCLC
# SN12C renal = tested on: SN12C renal
# UO-31 renal = tested on: UO-31 renal
# TK-10 renal = tested on: TK-10 renal
# ACHN renal = tested on: ACHN renal
# CAKI-1 renal = tested on: CAKI-1 renal
# A498 renal = tested on: A498 renal
# CCRF-CEM leukemia = tested on: CCRF-CEM leukemia
# MOLT-4 leukemia = tested on: MOLT-4 leukemia
# RPMI-8226 leukemia = tested on: RPMI-8226 leukemia
# OVCAR-8 ovarian = tested on: OVCAR-8 ovarian
# OVCAR-5 ovarian = tested on: OVCAR-5 ovarian
# OVCAR-4 ovarian = tested on: OVCAR-4 ovarian
# SK-OV-3 ovarian = tested on: SK-OV-3 ovarian
# IGROV1 ovarian = tested on: IGROV1 ovarian
# OVCAR-3 ovarian = tested on: OVCAR-3 ovarian
# HS 578T breast = tested on: HS 578T breast
# NCI/ADR-RES ovarian = tested on: NCI/ADR-RES ovarian
# SR leukemia = tested on: SR leukemia
SMILES,growth (SK-MEL-2 melanoma),growth (EKVX NSCLC) [%],growth (SN12C renal),growth (UO-31 renal),growth (TK-10 renal) [%],growth (ACHN renal),growth (CAKI-1 renal) [%],growth (A498 renal),growth (CCRF-CEM leukemia),growth (MOLT-4 leukemia),growth (RPMI-8226 leukemia),growth (OVCAR-8 ovarian),growth (OVCAR-5 ovarian),growth (OVCAR-4 ovarian),growth (SK-OV-3 ovarian) [%],growth (IGROV1 ovarian),growth (OVCAR-3 ovarian),growth (HS 578T breast),growth (NCI/ADR-RES ovarian),growth (SR leukemia)
COc1cc2cc(COc3nccc(-c4ccc(Cl)cc4)n3)c(=O)[nH]c2cc1OC,96.7%,91,69.3%,67.2%,100,102%,86.5,76.6%,-20.5% (active),42.1%,-28.4% (active),81.3%,96.7%,82.5%,89.9,79.6%,90.4%,67.3%,84.2%,–
O=S(=O)(Nc1ccc(F)c(Cl)c1)c1ccc(-c2cnc(C3CC3)o2)cc1,38%,32.2,49.9%,41.8%,44,44.5%,32.5,-14.5% (active),19.6%,29.5%,19.3%,21.7%,34.4%,39.1%,35.1,27.3%,-8.13% (active),11.3%,-17% (active),–
C=C1CCC2C3(C)COC(c4ccc(SC)cc4)OC3CCC2(C)C1C/C=C1/C(=O)OCC1O (stereo not drawn),64.8%,56.1,65.6%,60.7%,101,74.2%,75.3,96.7%,2.76% (active),5.06% (active),11.6%,34.9%,79.1%,59.1%,96.3,99.2%,71.4%,102%,49.8%,–
COc1ccc(C(=O)/C=C/c2c[n+](=O)c3ccc(F)cc3n2[O-])cc1,112%,92,96.2%,87.8%,106,102%,95.2,109%,95.9%,107%,109%,83.5%,97.2%,106%,106,133%,102%,–,101%,–
O=C1C=CC(=O)c2c1nc1n2CCCC1,70.6%,104,74%,91.1%,109,81.1%,95.7,96.3%,58.8%,90.3%,116%,92%,112%,101%,92.5,103%,21%,73.1%,89.6%,–
COc1ccc(C2Nc3ccccc3-n3cccc32)cc1 (stereo not drawn),92.7%,68.8,97.4%,58.3%,100,88%,89,93.2%,104%,120%,89.4%,96.6%,84.9%,93.6%,99.9,71.3%,96.1%,93.2%,89.9%,–
O=C1C(=O)N(CCCCn2cc(CO)nn2)c2ccccc21,98.8%,92.4,104%,87.7%,102,101%,87.8,99.4%,104%,95.7%,99.3%,102%,98.6%,99.2%,100,106%,115%,98.8%,100%,–
COc1ccc(/C=C2\CN(C(=O)CCN3CCC(=NO)CC3)C/C(=C\c3ccc(OC)cc3)C2=O)cc1,89.4%,28,-52% (active),-87.7% (active),21.5,-41.7% (active),11.3,36.1%,0.63% (active),0.493% (active),-11.1% (active),19.6%,-4.94% (active),28.2%,68,–,6.9% (active),6.95% (active),11.3%,2.16% (active)
NCCN1CCN(c2nccc(-c3ccc4ccccc4c3)n2)CC1,76.9%,75.6,52.1%,12.4%,73.9,46.5%,45.3,61.6%,18%,22.1%,5.16% (active),71.3%,73.8%,78.7%,88.6,51.2%,73.8%,63.9%,69.4%,–
CN[C@@]12CC3(C=CC(=O)C=C3)O[C@]1(Cc1ccc(OC)cc1)N(C)C(=O)N2,74.1%,75.8,44%,76.2%,88.6,44.4%,72.9,75.6%,7.27% (active),73%,17.2%,6.34% (active),33.1%,60.9%,108,55.3%,17.3%,106%,61.7%,–
COc1ccc(-c2cc(C(=O)N=Nc3c(O)[nH]c4ccccc34)no2)cc1,97.9%,97.4,94.9%,81.5%,118,107%,86,84.6%,101%,106%,96.9%,103%,97.7%,105%,103,102%,108%,95.3%,102%,–
C=C1CC[C@@H]2[C@](C)(COC(C)=O)[C@H](OC(C)=O)CC[C@@]2(C)[C@@H]1CC(NCc1ccc(F)cc1)C1=CCOC1=O (stereo partly drawn),73.2%,50,46.2%,31.3%,66.6,–,46,–,9.18% (active),-0.37% (active),1.27% (active),18.6%,99%,30.9%,94.3,48.3%,23.7%,72.5%,28.3%,7.69% (active)
Nc1cccc(-c2nc3sccn3c2-c2ccnc(NCCCNS(=O)(=O)c3ccc(C(F)(F)F)cc3)n2)c1,-21.7% (active),21.1,12.8%,-8.25% (active),–,6.33% (active),18.3,11.2%,6.17% (active),-29.6% (active),-29.7% (active),7.14% (active),40.9%,-1% (active),23.8,4.78% (active),6.08% (active),12.3%,0.058% (active),15.5%
COc1c2ccccc2c(OC)c2[nH]c(=O)ccc12,64.2%,27.8,40.5%,59.9%,–,65.1%,81,48.3%,-58.7% (active),69.4%,55.2%,87%,75.4%,60.4%,92.6,81.5%,59.2%,32.8%,57.6%,22.2%
CN1C2CCC1/C(=C\c1ccc(Cl)cc1)C1=C2[C@@H](c2ccc(Cl)cc2)C(C#N)=C(N)O1 (stereo partly drawn),84.6%,75.7,94%,65.6%,97,–,76,80%,77.2%,57.6%,62.6%,93.3%,84.5%,75.6%,94.8,79.1%,92.5%,95.1%,95.8%,–
CCCCCCCCCCCCCCCCCCNC(=O)[C@H]1CSC(c2ccc(OC)c(F)c2)N1 (stereo partly drawn),-54.1% (active),17.5,-80.7% (active),66.6%,59.5,–,52.9,–,–,10% (active),-46.8% (active),-22.8% (active),-13.3% (active),76.9%,88.1,30.2%,-3.45% (active),32.6%,-36.8% (active),-30.9% (active)
COc1ccc(S(=O)(=O)NCCNc2nccc(-c3c(-c4cccc(N)c4)nc4sccn34)n2)cc1,108%,95.4,95.7%,83.2%,–,95.3%,93.8,91.6%,101%,99%,96%,98.2%,121%,82.4%,108,98%,100%,97.9%,101%,107%
